The sequences below were run against LCN1 (assay: pooled miR-30 sensor sort-seq; sequence = guide strand). Conditions: shRNA.
Also: reference of the scale not given here.

| Sequence | sensor-assay potency score (higher = more potent) |
| --- | --- |
| TTCCAGGGTCGTGAGGGTCATG | -1.33 |
| TCCTGAATCTCCTCGTCTGAGG | -2.03 |
| TTCATCTCAGGGAACTCCCTGT | 0.622 |
| ATGCTCTCCGTGCTGAGTCCGC | -1.5 |
| ATCCTGAATCTCCTCGTCTGAG | -1.24 |
| ATTCATCTCAGGGAACTCCCTG | -0.0672 |
| TTGGCTTCCAGGTTGCCCCCTT | -0.189 |

What follows are sequences tested against LECT2 in the same assay as above. Conditions: shRNA.

| Sequence | sensor-assay potency score (higher = more potent) |
| --- | --- |
| TATTCGAACACCATTATTGATA | -1.28 |
| TATGCCAGGATAAACTTTCTGC | -0.251 |
| TTCCAGATATTCGAACACCATT | -1.45 |
| TTGACACAAAAACCTCTTCCAG | -1.04 |
| TTGTATGCCAGGATAAACTTTC | -0.895 |
| ATTATTGATAGCATTCTTGTTT | -0.52 |
| TAATGTAGAACATTTTGACACA | -0.673 |
| TTTGAGCAGAGTACTGTCCACA | -0.808 |
| TTATTGATAGCATTCTTGTTTT | -1.1 |
| ATGTAGAACATTTTGACACAAA | -1.54 |
| TCTCATTGGAAGACTTGCCAGC | -0.403 |
| ATTGATAGCATTCTTGTTTTGA | -0.317 |

These sequences were tested against LEFTY1 in the same assay as above. Conditions: shRNA.

| Sequence | sensor-assay potency score (higher = more potent) |
| --- | --- |
| TCCAACGCCAGGAACCTGCCGG | -1.04 |
| TCATAAGCCAGGAAGCCCGGGG | -0.504 |
| TAGTCCCCAAGGTCCAGGGTGT | -1.02 |
| TTACAAAGTCTTTATTATCTGG | -0.428 |
| TTAGGTGAGGTAACTTGTCAGA | -0.87 |
| TTCTCGGCCCACTTCATCCCCT | -1.23 |
| TATCTCCACATGTAAGTGCTTA | -0.789 |
| TTTGAGCTGCAGCTGCCGCAGC | -0.825 |
| TAAACAATGACACATTGGGCTT | -1 |
| TCCATAGTCCCCAAGGTCCAGG | -1.98 |
| TCTTTGAGCTGCAGCTGCCGCA | -1.36 |
| TGACCAGCTCCTCCATGTCGGC | -1.7 |

The sequences below were run against LEKR1 in the same assay as above. Conditions: shRNA.

| Sequence | sensor-assay potency score (higher = more potent) |
| --- | --- |
| TTGCTCTTCAAATTCAACCAAG | -1.09 |
| TATACTTTTGGATTACATCTTG | -0.0779 |
| TTTCACAGTCAGCTCTTCCTGT | 0.514 |
| TTGCAATTTTGTTTCTTCCTTA | 0.537 |
| TTAGATCTCTTGTAGCGCCTGT | 0.858 |
| TTCTGCTTCAATCTTCTCCTTC | 0.505 |
| TTTAAGAGTGGTCACTTCCTGC | -0.157 |
| TTCTCTACGCACTGTCTCCTGA | -0.0391 |
| TACTCTTTTCAGTTCATCCGAC | 0.07 |
